# This is a sample that favours compounds with a hit; in the whole collection about 5.9% have one here.
# KB-3-1 cytotox: KB-3-1 parental cell cytotoxicity. KB-3-1 viability, CellTiter-Glo ATP luminescence, 72 h. Potency, µM (doses to about 46.1 µM), hits mostly cytotoxic. 400,000 tested, 1.4% active; further: on the % scale 0 is the no-effect control and ±100 the full control effect; nearly all actives have a fitted effect of over 60% in size
#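 Parental KB-3-1 viability, qHTS format: 72 h compound exposure, 37 °C; CellTiter-Glo; media-only wells and DMSO plates as controls; concentration-effect fits on corrected data.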
# S2 tox: cell viability loss in ATXN counter-screen | AID 651635 | 400,000 tested, 0.49% active | S2 cells (HEK-293 line with an ATXN2-luciferase reporter) viability, CellTiter-Fluor protease fluorescence, 24 h | Potency, µM (highest dose often 56.7 µM), most hits filed as cytotoxic; further: nearly all actives have a fitted effect of over 40% in size
# HepG2 tox: kills HepG2 cells in TGF-b inhibitor counter-screen; 410,000 tested, 0.76% active; AID 588856; Potency, µM (titrated, usually from 46.1 µM), inactives show at the highest dose activity change, negative = cytotoxicity, hits mostly cytotoxic; HepG2 CAGA-GFP viability, ATP luminescence, 18 h
#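 HepG2 CAGA-GFP cells (1000/well, DMEM with 1% FBS) received compound, then TGF-beta at 500 pg/mL final, and were incubated 18 hours at 37 degrees C. Viability was read by CellTiter-Glo luminescence. Media-only wells were set as complete cell-killing and DMSO as no toxicity.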
# TGFb SMAD3 inh: blocks TGF-b signaling; AID 588855; 410,000 tested, 1.2% active; HepG2 CAGA-GFP TGF-b/SMAD3 reporter, GFP fluorescence, 18 h; TGF-beta stimulated, 500 pg/mL final; Potency, µM (titrated, usually from 46.1 µM), for inactives: at the top dose activity, negative = inhibition, usual class: inhibitors; further: on the % scale 0 is the no-effect control and ±100 the full control effect; nearly all actives have a fitted effect of over 65% in size
#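 HEPG2 CAGA-GFP cells (1000/well, DMEM with 1% FBS) were pre-incubated 2 h at 37 degrees C, given compound by pin tool, then stimulated with TGF-beta at 500 pg/mL final for 18 h before per-cell GFP fluorescence imaging.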
# KB-V1 MDR tox: kills drug-selected multidrug resistant KB-V1 cells. 400,000 tested, 3.4% active. KB-V1 MDR cells viability, CellTiter-Glo, 72 h. Potency, µM (titrated, usually from 46.1 µM), hits mostly cytotoxic; further: on the % scale 0 is the no-effect control and ±100 the full control effect; nearly all actives have a fitted effect of over 60% in size
#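 KB-V1 MDR subline cells in DMEM (phenol-red free, 10% FBS) exposed to compounds in qHTS concentration series for 72 h at 37 degrees C. Viability read by CellTiter-Glo luminescence; concentration-effect curves fitted after normalization and correction.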
# ATXN2 expr inh: reduces ATXN2 reporter expression in HEK-293 cells; HEK-293 ATXN2-luciferase reporter, luminescence, 24 h; Potency, µM (titrated, usually from 57 µM), for inactives: top-dose activity change, negative = inhibition, hits mostly inhibitors; 360,000 tested, 0.72% active; AID 1745845; further: on the % scale 0 is the no-effect control and ±100 the full control effect; nearly all actives have a fitted effect of over 55% in size
#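 ATXN2-luciferase reporter cells (luciferase flanked by upstream and downstream ATXN2 gene portions) were treated 24 h at 37 °C with compounds at up to 57 uM. SteadyGlo luminescence gave expression; GF-AFC fluorescence gave viability.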
# * marks the source's active call; other numbers are inactive results; i = inactive; ? = inconclusive; · = not tested or not shown; ! = a repeat was not active. The call rests on the fitted dose curve; in most records, active means well fitted curve in the direction sought with a large enough effect; inconclusive means small, poorly fitted or top-dose-only effect, or another doubt; inactive means no such curve, though single readings can be large; an effect the other way counts as inactive or inconclusive. Potency means the concentration at half of the fitted maximal effect.
SMILES,KB-3-1 cytotox,S2 tox,HepG2 tox,TGFb SMAD3 inh,KB-V1 MDR tox,ATXN2 expr inh
Cc1cccc(C)c1NS(=O)(=O)c1ccc(NC(=O)c2ccc(Cl)c([N+](=O)[O-])c2)cc1,i,25.1µM*,17.8µM*,?,?,·
O=C(O)c1cccc(N/N=C/c2cccs2)c1,i,?,3.4%,5.6%,i,10µM*
COc1cccc(Nc2nc(C(N)CCc3ccccc3)cs2)n1 (stereo not drawn),?,?,-90.7%,?,?,28.2µM*
COC(=O)c1ccccc1NC(=O)CSc1nc(C)c(Cl)c(C)c1C#N,?,i,-19.9%,-7.1%,?,-6.3%
Clc1cccc(Cc2c(-c3ccccc3)nc3ccc(Cl)cn23)c1,i,?,-31.1%,?,i,10.0%
Nc1ccn([C@@H]2O[C@H](CO)[C@@H](O)[C@@H]2O)c(=O)n1,i,i,-4.3%,21.7%,i,?
C=CCn1c(O)c(N=NC(=S)Nc2cccc(C)c2)c2ccccc21,?,i,1.5%,?,2.91µM*,?
CCOC(=O)COc1ccc(CC)cc1C(=O)c1ccn2nc(-c3ccccc3)cc2n1,i,?,-8.0%,-4.5%,i,-2.8%
CC(=O)Nc1ccc(S(=O)(=O)O)c2cc(S(=O)(=O)O)c(N=Nc3ccc(N=Nc4ccc(S(=O)(=O)O)cc4)c4ccc(S(=O)(=O)O)cc34)c(O)c12,?,·,-25.8%,-5.7%,?,·
CCN(C1CCCCC1)S(=O)(=O)c1ccc(S(=O)(=O)N(CC(=O)Nc2ccccc2)C2CC2)cc1,i,i,-31.0%,-35.3%,6.51µM*,-6.4%
CN(C)c1ccc(/C=C/c2cccc3cc4ccccc4nc23)cc1,4.11µM*,·,14.1µM*,1.58µM*,i,·
COc1ccc(-c2nnc(SCC(=O)c3ccc(C)o3)o2)cc1,?,i,-12.4%,-5.0%,23.1µM*,-4.9%
O=C(N/C(=C/c1ccco1)C(=O)N1CCCCCC1)c1cccs1,i,i,-7.1%,0.0%,20.6µM*,-3.4%
CC(C)C[C@H](NC(=O)c1[nH]cnc1C(=O)N[C@@H](C)c1ccccc1)C(=O)OC(C)(C)C,?,25.1µM*,-58.9%,?,i,?
O=c1c(=O)n(-c2ccccc2)ccn1Cc1cccc(C(F)(F)F)c1,·,·,-14.0%,3.0%,·,·
O=S(=O)(NOCc1ccc(Cl)cc1)c1ccc(Cl)cc1,i,i,-44.6%,?,i,-11.0%
COc1ccc(N2CCN(c3nc(NCCc4ccc(OC)c(OC)c4)nc(OC)n3)CC2)cc1,i,?,-71.8%,?,i,28.2µM*
C/C(=N/NC(=O)c1ccccn1)c1ccco1,?,i,-60.3%,4.2%,20.6µM*,?
CN(C)/[N+]([O-])=N/Oc1ccc([N+](=O)[O-])cc1[N+](=O)[O-],·,·,-90.3%,?,·,·
O=C(NCC(c1cccs1)S(=O)(=O)c1cccs1)c1ccccc1 (stereo not drawn),·,·,0.8%,0.8%,·,·
CCOc1ccc(S(=O)(=O)Nc2ccc3oc(C)c(C(=O)OC(C)C)c3c2)cc1,?,?,-81.3%,?,13µM*,-24.6%
COc1cccc(N/C(SCc2ccccc2Cl)=C(/C#N)C(=O)NCc2cccs2)c1,i,i,-5.6%,-2.7%,14.6µM*,-14.4%
O=C(Nc1ccc(NC(=O)c2ccco2)cc1)c1ccc2c(c1)OCCO2,i,?,6.4%,5.6%,i,15.8µM*
COc1cc(N(C)C)c(OC)cc1/C=C/c1ccnc2ccccc12,i,·,-34.8%,36.5%,i,·
CC(=O)OCC(NC(=O)C(CCCCNC(=O)OCc1ccccc1)NC(=O)OC(C)(C)C)C1OC(n2cc(F)c(=O)[nH]c2=O)C(OC(C)=O)C1OC(C)=O (stereo not drawn),·,·,-0.5%,6.9%,·,·
COCCN(CC(=O)Nc1cccc(C)c1C)C(=O)c1cc2c(s1)CCC2,i,i,3.2%,-10.1%,7.31µM*,-6.8%
CCN1CCC(N(Cc2cccc(OC)c2)C(=O)Nc2cccc(C(F)(F)F)c2)CC1,i,?,7.08µM*,?,i,-38.5%
